JMJD2A Tudor inh: JMJD2A Tudor domain (human) inhibition; O75164; AlphaScreen JMJD2A-Tudor / H3K4me3 peptide binding; Potency, µM (highest dose often 114 µM), inactives show at the top dose activity change, negative = inhibition, most hits filed as inhibitors; actives 4.4% (n = 390,000); AID 504339; further: on the % scale 0 is the no-effect control and ±100 the full control effect; nearly all actives have a fitted effect of over 50% in size
PLK1 PBD inh: blocks phosphopeptide binding to human PLK1 polo-box domain | P53350 | Plk1 PBD binding of FITC phosphopeptide, fluorescence polarization | Potency, µM, inactives show max response, negative = inhibition, most hits filed as inhibitors | actives 2.8% (n = 360,000); further: series mostly up to about 57 µM; on the % scale 0 is the no-effect control and ±100 the full control effect; nearly all actives have a fitted effect of over 65% in size
HP1b chromo inh: inhibitors of HP1-beta chromodomain binding to methylated histone tails. P83916. AlphaScreen HP1-beta / biotin-H3K9me3 peptide binding. Potency, µM (highest dose often 114 µM), without a hit: top-dose activity change, negative = inhibition, hits mostly inhibitors. actives 0.56% (n = 390,000); further: nearly all actives have a fitted effect of over 70% in size
Target sequence (P83916 whole entry, looked up): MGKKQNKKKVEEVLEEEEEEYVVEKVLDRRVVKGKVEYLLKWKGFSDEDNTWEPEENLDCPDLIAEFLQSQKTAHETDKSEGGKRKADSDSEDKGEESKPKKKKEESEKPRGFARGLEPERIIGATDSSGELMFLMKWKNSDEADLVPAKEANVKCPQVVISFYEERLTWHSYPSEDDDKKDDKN
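Compound inhibition of the preformed complex between 50 nM HP1-beta and 50 nM biotinylated H3K9me3 peptide was read by AlphaScreen. Buffer was PBS pH 7.4 with 0.01% Tween-20. Incubations ran 30 min at room temperature, with 10 ug/mL donor/acceptor beads.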
BAZ2B inh: blocks human BAZ2B; Q9UIF8; AlphaScreen BAZ2B-H3K14Ac peptide displacement; Potency, µM (top dose mostly 114 µM), for the others: top-dose activity change, negative = inhibition, hits mostly inhibitors; actives 4.4% (n = 360,000); AID 504333; further: on the % scale 0 is the no-effect control and ±100 the full control effect; nearly all actives have a fitted effect of over 60% in size
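AlphaScreen displacement: compounds (up to 110uM) incubated 30 min at room temperature with a preformed 50 nM BAZ2B/50 nM biotinylated H3K14Ac peptide complex in PBS pH 7.4 with Tween-20. Donor and acceptor beads at 10 ug/mL final added, 20 min light-protected before reading.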
G9a block: inhibitors of human histone lysine methyltransferase G9a; G9a H3K9 monomethylation, AlphaScreen, 2 h; actives 8.8% (n = 350,000); AID 504332; Potency, µM (doses to about 102 µM), inactives show top-dose activity, negative = inhibition, hits mostly inhibitors; Q96KQ7; further: on the % scale 0 is the no-effect control and ±100 the full control effect; nearly all actives have a fitted effect of over 75% in size
Target sequence (Q96KQ7 913-1193 limits assumed): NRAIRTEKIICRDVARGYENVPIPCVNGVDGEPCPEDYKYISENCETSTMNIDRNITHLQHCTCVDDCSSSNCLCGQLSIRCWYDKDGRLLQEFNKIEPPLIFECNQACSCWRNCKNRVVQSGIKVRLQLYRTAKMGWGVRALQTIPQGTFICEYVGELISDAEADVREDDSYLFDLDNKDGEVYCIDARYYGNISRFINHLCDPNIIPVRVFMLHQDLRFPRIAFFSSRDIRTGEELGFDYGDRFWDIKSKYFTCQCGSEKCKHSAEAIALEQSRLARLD
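Using a bead-based AlphaScreen, monomethylated H3K9 product from 2 h room-temperature reactions (G9a 20 nM, peptide 500 nM, SAM 20 uM) was detected with 0.5 ug/mL rabbit anti-H3K9me1 antibody.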
Sfp PPTase inh: inhibitors of Bacillus subtilis Sfp phosphopantetheinyl transferase; Q9F4F7; Biochemical Sfp PPTase activity, qHTS; actives 3.5% (n = 310,000); Potency, µM, for inactives: largest response in the series, negative = inhibition, hits mostly inhibitors;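 further: the enzyme is Sfp with the accession as filed and its product quenches rhodamine fluorescence; 0% = enzyme reaction without inhibitor and -100% = no enzyme wells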
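Sfp 15 nM + cpd, 15 min RT; start w/ rhodamine-CoA 5 uM, BHQ-2-YbbR 12.5 uM (final); 50 mM Hepes pH 7.6, 10 mM MgCl2, 0.01% NP-40, 0.01% BSA; read 525/598 nm at 0 and 30 min.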
* = called active by the depositor; ? = inconclusive; / = no result shown; ! = not confirmed by another sample; [ ] = remark or other dose. Only some compounds are listed: those with a hit (about 12% of all), similar ones and a draw of the others. The call rests on the fitted dose curve; in most records, active means well fitted curve in the direction sought with a large enough effect; inconclusive means small, poorly fitted or top-dose-only effect, or another doubt; inactive means no such curve, though single readings can be large; an effect the other way counts as inactive or inconclusive. Potency means the concentration at half of the fitted maximal effect.

SMILES | JMJD2A Tudor inh | PLK1 PBD inh | HP1b chromo inh | BAZ2B inh | G9a block | Sfp PPTase inh
COc1ccc(NC(=O)c2cn(CC(C)C)c(=O)c3cc(OC)c(OC)cc23)cc1Cl | -9.9% | / | 26.9% | 0.8% | -28.7%[59 µM] | /
CCN(CC)S(=O)(=O)c1ccc(NC(=O)CCc2c(C)nc3cc(-c4ccc(Cl)cc4)nn3c2C)cc1 | -18.9% | / | 4.1% | -17.1% | -3.5%[59 µM] | /
O=S1(=O)c2cccc3cccc(c23)N1CCBr | 33.1% | -3.0% | 77.0% | 49.6% | 55.9% | 12.9%
CCOc1ccc(NC(=O)CSc2ccc(-c3ccco3)nn2)cc1 | -24.3% | -12.4% | 11.5% | -4.0% | ? | -11.7%
Cc1ccc2nc(-c3ccc(NC(=O)c4ccco4)cc3)[nH]c2c1 | -34.0% | -2.5% | -20.1% | -16.0% | 28.2µM* | -4.3%
COc1ccc(N(C(=O)Cn2nnc3ccccc32)C(C(=O)NCc2ccccc2)c2ccc(F)cc2)cc1 (stereo not given) | -2.8% | / | 15.4% | -2.1% | 5.9%[59 µM] | /
Cc1cc(NC(=O)CSc2nnc(-c3ccc(Br)o3)n2Cc2ccccc2)no1 | -11.3% | -7.6% | 21.0% | -18.4% | -47.8%[59 µM] | -6.8%
CCOc1ccc(CNC(=O)c2cc3ccccn3n2)cc1 | -20.1% | / | -13.4% | 0.8% | -5.1%[59 µM] | /
COc1ccc(S(=O)(=O)N(C)C[C@H]2Oc3ccc(NC(=O)C4CC4)cc3C(=O)N([C@H](C)CO)C[C@@H]2C)cc1 | ? | -1.1% | 44.7% | / | / | /
CCOc1ccc(OCCSc2nc(C)cc(=O)[nH]2)cc1 | -34.9%[11.4 µM] | 3.36µM* | 10.0% | -2.1% | 7.1% | 22.7%
CSCCC1NC(=O)N(CC(=O)Nc2c(Cl)cc(Cl)cc2Cl)C1=O (stereo not given) | -31.3%[11.4 µM] | 8.44µM* | -13.6% | 4.5% | 6.9%[12.7 µM] | 17.2%
S=c1[nH]nc(-c2ccccc2)n1/N=C/c1ccc(Cl)cc1 | ? | -23.0% | 11.3% | -29.8% | 2.51µM* | 2.4%
CCOc1cc(C#N)c(-n2nnc3c(sc4nc(C)cc(C)c43)c2=O)cc1OCC | -13.8% | / | 7.4% | -16.3% | 15.8µM* | /
O=C(NCc1ccc(Cl)cc1)N1CCN(S(=O)(=O)c2ccccc2)CC1 | -12.2% | -13.1% | -14.0% | -2.7% | 50.1µM* | 8.0%
O=C(N/N=C/c1ccc(Sc2nc3ccccc3[nH]2)o1)c1ccncc1 | -13.4% | ? | ? | -5.6% | 44.7µM* | -4.7%
COc1ccccc1NC(=O)/C(C#N)=C/c1ccncc1 | 3.4% | ? | 13.8% | -11.7% | / | 7.4%
COc1ccc(-c2csc(N(CCCN(C)C)C(=O)c3ccc(C)cc3)n2)cc1 | ? | 3.6% | -7.6% | ? | 79.4µM* | 2.8%
Cc1cc(-n2c(C)nc3ccccc3c2=O)ccc1NC(=O)c1cccc([N+](=O)[O-])c1C | -11.0% | / | 40.4% | -11.4% | -13.7%[59 µM] | /
CCCn1c(SCC(=O)c2cc(C)c(C)cc2C)n[nH]c1=O | -5.1% | -15.1% | 35.4% | 2.7% | 11.2µM* | 11.1%
O=S(=O)(Cc1ccccc1)Nc1ccc(Br)cn1 | -3.5% | -10.4% | 63.0% | -14.4% | 70.8µM* | 33.0%
O=C(COC(=O)C1CCCCC1)Nc1ccccc1OC(F)F | 11.2µM* | 2.99µM* | 5.7% | / | 55.9% | -2.0%
NC1(C(=O)O)CC1 | 3.16µM* | -4.6% | 27.8% | / | 7.08µM*! | 56.2µM*
Cc1ccc(-c2csc(N/N=C/c3ccco3)n2)c(C)c1 | -21.1% | -29.3% | ? | -9.5% | -12.1%[59 µM] | 13.5%
CN(C(=O)CC1C(=O)NCCN1Cc1cccc(F)c1F)C1CCOCC1 (stereo not given) | -4.2% | -11.9% | 46.2% | -13.3% | ? | -3.0%
NCC(=O)N[C@@H](CCCN=C(N)N)C(=O)NCC(=O)N[C@@H](CC(=O)O)C(=O)N[C@@H](CO)C(=O)O | / | / | / | / | / | 21.1%
SMILES | JMJD2A Tudor inh | PLK1 PBD inh | HP1b chromo inh | BAZ2B inh | G9a block | Sfp PPTase inh
O=C(Nc1cccc(Cl)c1)C(Cc1ccccc1)n1cccc1 (stereo not given) | -8.7% | / | 16.0% | -0.1% | -1.5%[59 µM] | /
CCCc1cc(=O)oc2c(CN3CCCC3)c(O)ccc12 | 5.0% | -0.5% | 35.4% | 3.9% | 22.2% | 3.0%
COc1ccc2nc(C)cc(Sc3nc4ccccc4s3)c2c1 | 79.4µM* | 23.8µM* | 34.4% | 19.1% | 14.1µM* | ?
COC1=C/C(=C/c2c(O)c(C#N)c3ccccn23)C=CC1=O | 22.4µM* | -17.6% | ? | 50.1µM* | ? | ?
COc1ccc(C(=O)NNC(=O)C(=O)NC(C)c2ccccc2)cc1OC (stereo not given) | -3.2% | 0.3% | 40.4% | -12.6% | 6.31µM* | 10.0%
O=C(Nc1cc(C(F)(F)F)ccc1Cl)C(O)Cc1ccccc1 (stereo not given) | 6.2% | / | / | / | / | /
Cc1csc(NC(=O)C2CCCCC2C(=O)O)n1 (stereo not given) | 6.6% | -10.8% | 33.8% | 2.4% | 7.7%[59 µM] | 13.3%
O=C(NCc1cccc(Br)c1)c1cccn1-c1nnc(N2CCCCC2)s1 | -35.1% | / | -17.6% | -8.5% | -8.8%[59 µM] | /
COc1cc(CN2CCN(C(=O)CC(C)C)CC2)c([N+](=O)[O-])cc1OC | 22.4µM* | 2.5% | ? | 44.7µM* | 17.8µM* | ?
Cc1ccc(NC(=O)c2ccco2)cc1C | -21.4%[11.4 µM] | 21.2µM* | -6.3% | ? | 4.6%[59 µM] | 11.2%
COc1cccc(NC(=S)NNC(=O)Cn2nc(C(F)(F)F)cc2C)c1 | 0.7% | -5.7% | 24.3% | -6.4% | 11.2µM* | 15.8%
CNc1cc2c(cc1S(=O)(=O)Nc1ccc(C)c(C)c1)CCC(=O)N2 | -17.0% | / | / | / | / | /
